The results in this text go back to PubChem BioAssay.

Values without a mark were called inactive. How the calls were made is not given here.

For the test, the target named is Pantothenate synthetase (Mycobacterium tuberculosis (strain ATCC 25618 / H37Rv)) (UniProt P9WIL5). Put plainly: Recombinant Mtb pantothenate synthetase (PanC) inhibitors, coupled enzyme, confirmatory (AID 375).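 Further: 0% = full reaction with vehicle and 100% = no enzyme background.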 The note with it: coupled enzyme assay; at 10 µM, stronger effect = higher value.
Chain of Pantothenate synthetase (Mycobacterium tuberculosis (strain ATCC 25618 / H37Rv)) (P9WIL5 whole entry, looked up): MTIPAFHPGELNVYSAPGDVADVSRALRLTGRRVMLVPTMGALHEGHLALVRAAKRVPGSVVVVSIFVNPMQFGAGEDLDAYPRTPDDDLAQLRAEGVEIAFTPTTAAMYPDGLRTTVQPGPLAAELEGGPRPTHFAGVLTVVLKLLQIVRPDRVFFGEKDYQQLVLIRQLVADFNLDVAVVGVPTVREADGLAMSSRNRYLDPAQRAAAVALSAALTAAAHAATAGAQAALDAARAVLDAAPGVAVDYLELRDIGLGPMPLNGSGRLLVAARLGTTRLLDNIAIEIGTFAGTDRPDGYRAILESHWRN
For orientation: inhibition means the relative decrease from the control value, in per cent. For the molecule `CCOc1ccc(NCCC(=O)c2ccc3c(c2)OCO3)cc1`, the inhibition is 1%.

`CC1(c2ccc(Cl)cc2)NC(=O)N(CC(=O)NC(=O)NCc2ccco2)C1=O` (stereo not given): the inhibition was 1%.

In the case of `CCOC(=O)CNC(=O)CSc1nc(N)cc(N)n1`, the inhibition is 1%.

Take `O=C(Nc1nc(-c2ccccn2)cs1)C1CC1`: the inhibition was 0%.

As to `CCCOC(=O)c1ccc(-c2c(C)noc2-c2ccc(OC)cc2O)o1`, the inhibition is 0%.

For the molecule `CCOC(=O)C(C)(C)Sc1nc2c(cnn2-c2ccc(C)cc2)c(=O)[nH]1`, the inhibition is 0%.

With `COc1ccc(N2CCN(C(=O)CSc3ncnc4c3cnn4-c3ccccc3C)CC2)cc1`, the inhibition was 0%.

On to `O=C1CCn2nc(-c3ccc(Cl)cc3)cc2N1`, for which the inhibition was 0%.

Regarding `COc1ccc(S(=O)(=O)N2CCN(Cc3ccc(Cl)cc3)CC2)cc1`, the inhibition was 0%.

Regarding `C/C(NC1CCCC1)=C(/C#N)C(N)=O`, the inhibition is 9%.

Take `NC(=O)CSc1nnc(-c2cc3ccccc3o2)n1Cc1ccccc1`: the inhibition was 0%.

As to `CCCCOC(=O)C1=C(C)Nc2ncnn2C1c1cccc(OC)c1OC` (stereo not given), the inhibition was 8%.

As to `Cc1nnc(SCCn2c(Br)nc3c2c(=O)n(C)c(=O)n3C)s1`, the inhibition was 1%.

For the molecule `CCC(C)Nc1nc2c(c(=O)n(C)c(=O)n2C)n1Cc1ccc(F)cc1` (stereo not given), the inhibition is 3%.

With `CN(CC(=O)N1CCN(c2ccccn2)CC1)S(=O)(=O)c1ccc2ccccc2c1`, the inhibition is 0%.

For the molecule `O=c1ccc2cc3c([nH]c4ccc(Br)cc43)oc-2c1O`, the inhibition was 0%.

As to `CCn1c(SCC(=O)Nc2ccc(C(C)=O)cc2)nc2ccccc21`, the inhibition was 3%.

For `CC1(C)Cc2c(sc3ncnc(N)c23)CO1`, the inhibition was 14%.

For `O=C(Nc1ccc(O)cc1)C1CCCN1S(=O)(=O)c1ccc(F)cc1` (stereo not given), the inhibition was 0%.

In the case of `NS(=O)(=O)c1cc2c(cc1C(F)(F)F)NCNS2(=O)=O`, the inhibition was 2%.

Turning to `CC1=C(C(=O)NCc2ccccc2)C(c2ccccc2OCC(N)=O)NC(=O)N1` (stereo not given), the inhibition was 0%.

On to `CCn1c2ccccc2c2cc(NC(=O)CSc3nnc(C4CC4)n3Cc3ccco3)ccc21`, for which the inhibition is 1%.

Consider `O=C(NCCO)c1cc2ccccc2cc1O`, for which the inhibition is 0%.

Regarding `O=C(O)c1cc2nc(-c3ccc(F)cc3)cc(C(F)(F)F)n2n1`, the inhibition is 2%.

Take `COc1cccc(C2C(C(=O)c3cccs3)=C(O)C(=O)N2CCCn2ccnc2)c1OC` (stereo not given): the inhibition is 0%.

As for `CNC(=O)OC(C)CNS(=O)(=O)c1ccc(C)cc1` (stereo not given), the inhibition was 0%.

Consider `Nc1ncnc(Nc2ccccc2C(F)(F)F)n1`, for which the inhibition was 0%.

In the case of `CCn1c(=O)n(CC(=O)Nc2cc(OC)ccc2OC)c(=O)c2ccccc21`, the inhibition is 10%.

Regarding `CCN(Cc1cc2ccccc2[nH]c1=O)S(=O)(=O)c1ccccc1`, the inhibition is 0%.

Consider `CCCCCOC(=O)CSc1nnc(-c2cc(OC)c(OC)c(OC)c2)o1`, for which the inhibition was 4%.

As to `c1ccc(-n2ncc3c(N4CCCCC4)ncnc32)cc1`, the inhibition was 0%.

In the case of `O=C(Nc1ccccc1)c1cnc2n(c1=O)CCS2`, the inhibition is 0%.

As for `CCc1nnc(NC(=O)CSc2nnc(-c3ccccc3OC)n2-c2ccccc2)s1`, the inhibition is 4%.

For the molecule `N#CC1=C(N)N(c2ccc(Oc3ccccc3)cc2)C(=O)C1`, the inhibition is 2%.

Regarding `Cc1ccc(-n2nnnc2SCC(=O)N2CCc3ccccc3C2)cc1`, the inhibition is 4%.

Turning to `COc1ccc(-n2nc(C(=O)Nc3ccc4c(c3)OCO4)c3c4ccccc4n(C)c3c2=O)cc1`, the inhibition was 2%.

Regarding `O=C(CCn1c(=O)sc2ccccc21)Nc1nccs1`, the inhibition is 0%.

Turning to `CC1CC(NC(=O)c2cnc3n(c2=O)CCS3)CC(C)(C)C1` (stereo not given), the inhibition was 5%.

Turning to `COc1ccc(C2C(C(=O)Nc3cccnc3)=C(C)Nc3nc(-c4cccs4)nn32)cc1OC` (stereo not given), the inhibition is 6%.

For the molecule `COC(=O)c1[nH]c(C)c(/C(O)=C2\C(=O)C(=O)N(CCCN3CCOCC3)C2c2ccccn2)c1C` (stereo not given), the inhibition is 8%.
